The target of test [1] is Ubiquitin carboxyl-terminal hydrolase 1 (Homo sapiens) (UniProt O94782). The experiment in a line: Inhibitors of USP1/UAF1: Pilot qHTS (AID 504865).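 Note: rhodamine fluorescence freed from ubiquitin-rhodamine substrate followed over time; top concentration of the series differs between compounds; nearly all actives have a fitted effect of over 35% in size.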 The procedure, abridged:
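Deubiquitinase activity followed as kinetic rhodamine fluorescence release from 150 nM Ub-Rho. 1 nM USP1/UAF1 with compound, after 15 min room-temperature preincubation, in HEPES pH 7.8 buffer containing TCEP, EDTA, BSA and Tween-20.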
(In general: Quantitative high-throughput screening tests each substance at several concentrations.)

The target in test [2] is Peptidyl-prolyl cis-trans isomerase NIMA-interacting 1 (Homo sapiens) (UniProt Q13526). Put plainly: qHTS Validation Assay to Find Inhibitors of Pin1 (AID 504536; active = well fitted inhibition curve with a large enough effect in the polarisation, with a control signal flat, not every such curve was filed as active; the % refers to the polarisation). The procedure, abridged: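 Fluorescence polarization competition: compounds (titration) displace HiFluor-488-labeled Pin1-1b peptide from Pin1 (0.3 uM final) in pH 7.5 HEPES buffer with DTT, 10 min at room temperature; %Activity normalized to no-enzyme wells, curves fitted.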

Test [3] has as its target Phosphoglycerate kinase, glycosomal (Trypanosoma brucei brucei) (UniProt P07378). Put plainly: qHTS Validation Assay to Find Inhibitors of Phosphoglycerate Kinase (AID 504547). The procedure, abridged:
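Compounds are pinned into the substrate/PGK mixture, and GAPDH (100nM final) is added to start the reaction by producing 1,3-BPG. After 60 minutes at room temperature, Kinase-Glo Plus is added and luminescence is measured 10 minutes later.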

The target of test [4] is phosphoglycerate mutase (Leishmania major) (UniProt Q4Q090). The experiment in a line: qHTS Validation Assay to Find Inhibitors of Phosphoglycerate Mutase (AID 504548). Note: series mostly up to about 58 µM. The following applies: Potency: inhibition qHTS. The procedure, abridged: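 Lm PGAM 1.25nM final; 100 mM TEA pH 7.6, 5 mM MgCl2, 0.01% Tween-20; 45 min RT; Kinase-GloPlus, 10 min; end-point luminescence. Enzyme-free wells as negative controls.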

Test [5] is described as follows: Inducers of the Endoplasmic Reticulum Stress Response (ERSR) in human glioma: Validation (AID 504836). The procedure, abridged: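 Stably transfected U87-MG glioma cells carrying a GRP78-based luciferase sensor; 16 h compound incubation. Luminescence end-point read 10 min after Bright-Glo addition at room temperature.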
A short description of test [6]: qHTS for Inhibitors of ATXN expression: Validation of Cytotoxic Assay (AID 588349). Note: potency is the fitted concentration of half-maximal effect. The method, boiled down:
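Toxicity of test compounds toward HEK293 cells is scored from cellular ATP content measured by CellTiter Glo. Cells receive titrated doses and incubate 72 hr at 37 degrees C beforehand.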

Test [7] is described as follows: qHTS for Inhibitors of ATXN expression: Validation (AID 588378). Note: nearly all actives have a fitted effect of over 75% in size. Note: potency is the fitted concentration of half-maximal effect. The procedure, abridged:
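Luciferase luminescence (Bright-Glo) from an ATXN2-FFLuc HEK293 line after 24 h compound exposure at 37 °C, preceded by a CellTiter-Fluor fluorescence viability read. Serial dilutions of a reference ATXN2 inhibitor and a luciferase inhibitor served as controls.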

Results filed as inconclusive are left out. Active and inactive are the calls of the source. Unless noted, calls come from the whole dose curve; as a rule, active = well fitted curve in the direction sought with a large enough effect; inconclusive = small, poorly fitted or top-dose-only effect, or another doubt; inactive = no such curve, though single readings can be large; an effect the other way counts as inactive or inconclusive.

Sequence of Ubiquitin carboxyl-terminal hydrolase 1 (Homo sapiens) (O94782 whole entry, looked up): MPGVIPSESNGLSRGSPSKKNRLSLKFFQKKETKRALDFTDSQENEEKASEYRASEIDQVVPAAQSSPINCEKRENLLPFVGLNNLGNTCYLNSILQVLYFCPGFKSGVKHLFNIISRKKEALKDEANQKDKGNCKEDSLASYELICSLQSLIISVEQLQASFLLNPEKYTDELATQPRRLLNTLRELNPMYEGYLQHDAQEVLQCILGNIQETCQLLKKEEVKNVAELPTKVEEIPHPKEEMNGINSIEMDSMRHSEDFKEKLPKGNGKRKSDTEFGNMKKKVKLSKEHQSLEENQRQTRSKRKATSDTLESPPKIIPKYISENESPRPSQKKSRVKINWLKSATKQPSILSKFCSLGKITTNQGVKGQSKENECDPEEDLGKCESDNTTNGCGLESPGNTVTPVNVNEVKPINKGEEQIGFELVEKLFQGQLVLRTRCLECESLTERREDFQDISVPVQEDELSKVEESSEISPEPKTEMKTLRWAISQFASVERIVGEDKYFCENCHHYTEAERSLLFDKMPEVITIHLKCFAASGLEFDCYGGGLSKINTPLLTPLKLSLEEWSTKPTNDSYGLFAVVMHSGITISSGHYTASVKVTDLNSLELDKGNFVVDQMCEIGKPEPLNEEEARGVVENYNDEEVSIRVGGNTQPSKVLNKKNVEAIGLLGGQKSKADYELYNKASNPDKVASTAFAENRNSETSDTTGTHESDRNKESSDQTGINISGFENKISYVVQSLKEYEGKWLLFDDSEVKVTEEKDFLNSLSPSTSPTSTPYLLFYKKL
Sequence of Phosphoglycerate kinase, glycosomal (Trypanosoma brucei brucei) (P07378 whole entry, looked up): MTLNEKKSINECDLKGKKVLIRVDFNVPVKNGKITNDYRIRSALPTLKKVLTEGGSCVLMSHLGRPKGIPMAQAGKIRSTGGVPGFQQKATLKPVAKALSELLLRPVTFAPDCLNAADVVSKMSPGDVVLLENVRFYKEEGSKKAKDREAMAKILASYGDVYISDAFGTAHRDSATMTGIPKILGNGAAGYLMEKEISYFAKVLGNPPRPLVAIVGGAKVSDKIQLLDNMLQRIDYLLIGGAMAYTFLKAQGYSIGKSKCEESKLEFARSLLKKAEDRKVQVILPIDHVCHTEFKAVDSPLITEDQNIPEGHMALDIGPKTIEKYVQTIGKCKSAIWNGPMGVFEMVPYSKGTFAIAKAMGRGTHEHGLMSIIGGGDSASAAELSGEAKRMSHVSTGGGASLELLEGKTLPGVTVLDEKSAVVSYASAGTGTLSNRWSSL
Sequence of phosphoglycerate mutase (Leishmania major) (Q4Q090 1-553): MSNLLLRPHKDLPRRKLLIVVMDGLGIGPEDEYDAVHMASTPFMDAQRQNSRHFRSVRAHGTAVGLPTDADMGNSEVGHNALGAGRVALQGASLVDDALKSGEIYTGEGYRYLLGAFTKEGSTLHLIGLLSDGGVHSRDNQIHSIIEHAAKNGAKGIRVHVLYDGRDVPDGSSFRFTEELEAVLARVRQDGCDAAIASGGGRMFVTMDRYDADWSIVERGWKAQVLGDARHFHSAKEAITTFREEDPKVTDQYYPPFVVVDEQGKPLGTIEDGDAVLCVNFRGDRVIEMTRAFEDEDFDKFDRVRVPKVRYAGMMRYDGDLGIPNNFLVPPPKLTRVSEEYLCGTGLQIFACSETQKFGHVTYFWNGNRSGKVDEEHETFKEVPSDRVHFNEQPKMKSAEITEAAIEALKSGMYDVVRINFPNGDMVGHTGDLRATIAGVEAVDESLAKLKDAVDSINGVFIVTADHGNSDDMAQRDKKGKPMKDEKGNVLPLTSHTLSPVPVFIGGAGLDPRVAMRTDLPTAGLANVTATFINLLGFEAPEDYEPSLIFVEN
Sequence of Peptidyl-prolyl cis-trans isomerase NIMA-interacting 1 (Homo sapiens) (Q13526 whole entry, looked up): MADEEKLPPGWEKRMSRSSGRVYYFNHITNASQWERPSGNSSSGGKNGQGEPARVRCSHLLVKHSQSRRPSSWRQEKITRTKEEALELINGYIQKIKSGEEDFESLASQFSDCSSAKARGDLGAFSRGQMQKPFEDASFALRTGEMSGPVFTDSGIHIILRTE

As for `C=CCC1(C(C)CCC)C(=O)N=C(S)NC1=O` (stereo not given), in test [1], the Potency entry was “inactive”.

For `CCC1(C)CC(=O)NC(=O)C1`, the Potency result in test [1] is “inactive”.

As to `CNC(=O)Oc1ccccc1C(=O)Nc1ccccc1`, the Potency entry in test [1] was “inactive”.

Take `O=C1CN(O)C(c2ccccc2)=c2cc(Cl)ccc2=N1`: the Potency entry in test [1] is “inactive”.

Turning to `CNC1(c2ccccc2Cl)CCCCC1=O` (stereo not given), the Potency entry in test [1] is “inactive”.

As for `N#CCCN`, the Potency entry in test [2], in test [3], in test [4], in test [1], in test [6] and in test [7] was “inactive” each time. Also, the call in test [5] was inactive.

`C[C@@H]1O[C@@H](O[C@H]2C[C@@H](O)[C@]3(CO)[C@@H]4C(CC[C@]3(O)C2)[C@@]2(O)CC[C@H]([C@@H]3COC(=O)C3)[C@@]2(C)C[C@H]4O)[C@H](O)[C@H](O)[C@H]1O` (stereo not given in full): the Potency entry in test [2], in test [4] and in test [1] was “inactive” in each case. In test [5], the outcome was inactive. Also, the Potency in test [7] is 1.78 µM (active).

Consider `CN1CC[C@@]2(C)c3cc(OC(=O)Nc4ccccc4)ccc3N(C)[C@@H]12`, for which the Potency result in test [2], in test [3], in test [4] and in test [7] was “inactive” throughout. Also, in test [5], the call was inactive.

Take `OC(c1ccccc1)(c1ccccc1)C1CN2CCC1CC2` (stereo not given): in test [1], the Potency entry was “inactive”.

Turning to `N[C@@H](Cn1ccc(=O)[nH]c1=O)C(=O)O`, the Potency entry in test [2], in test [4], in test [1], in test [6] and in test [7] was “inactive” throughout. Besides, the molecule was called inactive in test [5].

Consider `c1ccc2sc(SNC3CCCCC3)nc2c1`, for which the Potency result in test [1] was “inactive”.

Regarding `CCCC(=O)OC(C(Cl)(Cl)Cl)P(=O)(OC)OC` (stereo not given), the Potency entry in test [1] was “inactive”.

For `N#C/C(=C/c1ccc(O)c(O)c1)C(N)=S`, the Potency entry in test [2], in test [4], in test [1] and in test [7] was “inactive” each time. Besides, the result in test [5] was inactive.

In the case of `CN1CCc2cc(O)cc3c2[C@H]1Cc1ccc(O)c(O)c1-3`, the Potency result in test [2], in test [1], in test [6] and in test [7] was “inactive” in each case. In addition, the molecule was classed as inactive in test [5].

As to `Clc1ccc(C2(Cn3cncn3)OCCO2)c(Cl)c1`, the Potency entry in test [1] was “inactive”.

For `COC([CH2][Hg])CNC(=O)c1ccccc1OCC(=O)O` (stereo not given), the Potency entry in test [1] was “inactive”.

Consider `Oc1cc(Cl)c(Cl)cc1Cl`, for which, in test [1], the Potency result was “inactive”.

For the molecule `COc1ccc2c(c1O)-c1cccc3c1[C@@H](C2)N(C)CC3`, the Potency result in test [2], in test [3], in test [4], in test [1] and in test [7] was “inactive” throughout.

For `O=C(OCCN1CCCCC1)C(O)(c1ccccc1)c1ccccc1`, the Potency result in test [1] was “inactive”.

`C#CC(C)(O)CC` (stereo not given): the Potency entry in test [1] is “inactive”.

On to `COC1=CC=C2[C@H]3Cc4ccc(OC)c5c4[C@@]2(CCN3C)[C@H]1O5`, for which the Potency result in test [1] was “inactive”.

Take `CN1c2ccccc2C(NCCCCCCC(=O)O)c2ccc(Cl)cc2S1(=O)=O` (stereo not given): the Potency entry in test [1] was “inactive”.

In the case of `CCC1(CC)C(=O)NC(=O)N(C)C1=O`, the Potency result in test [1] is “inactive”.

Take `CC(C)(O)C1C2OC(=O)C1C1(O)CC3OC34C(=O)OC2C14C` (stereo not given): the Potency result in test [1] was “inactive”.

Consider `CC(=O)OCC1=C(C(=O)O)N2C(=O)[C@@H](NC(=O)CCC[C@@H](N)C(=O)O)[C@H]2SC1`, for which the Potency result in test [2], in test [4], in test [1], in test [6] and in test [7] was “inactive” throughout. Further, the result in test [5] was inactive.

With `CCC1C(C)=NN=C(c2ccc(OC)c(OC)c2)c2cc(OC)c(OC)cc21` (stereo not given), in test [1], the Potency result was “inactive”.

Regarding `CCCN1CCc2cccc3c2[C@H]1Cc1ccc(O)c(O)c1-3`, the Potency entry in test [2], in test [4] and in test [1] was “inactive” each time. For the same molecule, the Potency in test [6] was 35.5 µM (active).

Turning to `CCCC(C)C1(CC)C(=O)NC(=O)NC1=O` (stereo not given), the Potency result in test [1] was “inactive”.

As for `CCN1C[C@@]2(COC)C3[C@@H](OC)C4[C@@H]1C3([C@@H]1C[C@]3(O)[C@H](OC(=O)c5ccccc5)[C@@H]1[C@]4(OC(C)=O)[C@@H](O)[C@@H]3OC)[C@H](OC)C[C@H]2O`, the Potency result in test [2], in test [4], in test [1], in test [6] and in test [7] was “inactive” in each case. Besides, in test [5], the molecule was classed as inactive.

As to `N=C(N)c1ccc(CS(=O)(=O)F)cc1`, the Potency entry in test [2], in test [4], in test [1], in test [6] and in test [7] was “inactive” in each case. Besides, in test [5], the molecule was called inactive.

As for `O=[N+]([O-])/C=C/c1ccc2c(c1)OCO2`, the Potency entry in test [2], in test [3], in test [4] and in test [1] was “inactive” in each case. Besides, the Potency in test [7] is 10 µM (active).

Regarding `C=CCN(C1=NCCN1)c1c(Cl)cccc1Cl`, the Potency result in test [2], in test [3], in test [4], in test [1], in test [6] and in test [7] was “inactive” in each case.
